# Article PMC10726135, “HNF4α isoforms regulate the circadian balance between carbohydrate and lipid metabolism in the liver”
# In all, about 18,000 sequences were measured (“log2 normalized intensity”: median about 0.36, highest 2% from about 7.3 on). Many of the other results were omitted from the sample, so the highest values are more common in it than they were.
# Target: T1, HNF4alpha8 (COS-7 nuclear extract) (Homo sapiens, UniProt P41235-5 1-452)
# T1 sequence: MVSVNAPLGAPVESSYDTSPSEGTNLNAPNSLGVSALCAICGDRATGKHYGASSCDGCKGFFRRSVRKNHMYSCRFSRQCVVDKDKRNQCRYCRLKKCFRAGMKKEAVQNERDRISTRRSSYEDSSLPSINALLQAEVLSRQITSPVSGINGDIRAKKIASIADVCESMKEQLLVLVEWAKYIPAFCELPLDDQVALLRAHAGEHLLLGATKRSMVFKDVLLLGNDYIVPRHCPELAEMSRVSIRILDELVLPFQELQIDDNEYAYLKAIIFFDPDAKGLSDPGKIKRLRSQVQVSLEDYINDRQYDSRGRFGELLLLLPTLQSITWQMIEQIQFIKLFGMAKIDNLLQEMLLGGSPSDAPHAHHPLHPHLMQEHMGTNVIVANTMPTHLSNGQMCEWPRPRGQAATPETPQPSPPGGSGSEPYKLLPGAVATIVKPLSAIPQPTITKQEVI
# Assay: protein-binding microarray; COS-7 nuclear extract on double-stranded Agilent 4x180k PBM; binding buffer, salt, pH and temperature not given in the material; high values mean tight binding
# Details: chain copies: 2; label: 3' end of strand 1 on the slide; dsDNA, one strand shown
# Method in brief: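 Nuclear extracts of COS-7 cells transiently transfected with a human HNF4α isoform were applied to a custom Agilent SurePrint G3 4x180k array bearing ~44,000 double-stranded ~60-nt test sequences, each in quadruplicate. The bound protein was imaged on an Agilent G2565CA scanner at 2-µm resolution. Binding signal is the normalized, background-corrected gProcessedSignal from Agilent software.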
row,Sequence,binding signal [log2 normalized intensity]
1,CTATGTCAGGCCATTTCACCTTTGCCCTGTGCCTAGGGAGATTAGAGTATCGGTCGA,7.53
2,AGTGCTGCATGCAAAAAGGCTGACCTTTGAGCCTAGGGAGATTAGAGTATCGGTCGA,8.62
3,GCCAGAACTGAGCCCTGGTTTATCTGTTGTGCCTAGGGAGATTAGAGTATCGGTCGA,0.861
4,TGAATCCTCTTTGAGTCTGGTGTTCTCTTGGCCTAGGGAGATTAGAGTATCGGTCGA,1.65
5,AGGCCCTCGGCATCATGCCCTTTGGCCCCCGCCTAGGGAGATTAGAGTATCGGTCGA,7.71
6,TATGACCTTTGCTTTTCAAGATTTTACCTAGCCTAGGGAGATTAGAGTATCGGTCGA,2.72
7,GAGGAGACCTTTGGATATCATATCATCTTCGCCTAGGGAGATTAGAGTATCGGTCGA,2.39
8,ATATCCCTGAGAGGCCAGTTTGACCTTTGCGCCTAGGGAGATTAGAGTATCGGTCGA,8.82
9,TGGGTTCAAAGGTCAGAAAAAGCTGACGCCGCCTAGGGAGATTAGAGTATCGGTCGA,7.25
10,GCCTCTTTATCTCCTCCCCTTGAGACTTTAGCCTAGGGAGATTAGAGTATCGGTCGA,2.97
11,TCCTGAGTGATTGTAGTGTCATTGTTATTTGCCTAGGGAGATTAGAGTATCGGTCGA,1.98
12,GGTTGCCCAGGGAGAGCTGGACTTTCATCTGCCTAGGGAGATTAGAGTATCGGTCGA,5.54
13,AACAAAGGTCGGTGGTATGTGTGTGCTTTAGCCTAGGGAGATTAGAGTATCGGTCGA,2.2
14,AGTAACCTGACCCCCAGTGGAATGTGCCCTGCCTAGGGAGATTAGAGTATCGGTCGA,4.61
15,CTCTAACCACTTTGAAATAGTGACCTCTGCGCCTAGGGAGATTAGAGTATCGGTCGA,5.01
16,AAGTGACCCTGGTCTTTGCCCTTTCCTAGAGCCTAGGGAGATTAGAGTATCGGTCGA,3.98
17,GGGGAAATGACCTTTGTCCAGCTGTGCCGAGCCTAGGGAGATTAGAGTATCGGTCGA,7.01
18,GGTGAACTTTGAGACTATCCTTGGACCGCAGCCTAGGGAGATTAGAGTATCGGTCGA,3.32
19,GAGGTTCCTGGAACTCTGACCTTTGCCCCCGCCTAGGGAGATTAGAGTATCGGTCGA,10.3
20,ATGCCCAAATGAATAATCCCCTCCTGGACTGCCTAGGGAGATTAGAGTATCGGTCGA,3.33

row,Sequence,binding signal [log2 normalized intensity]
1,TTGGACTCTGCCACTGGTTTGCACACACCAGCCTAGGGAGATTAGAGTATCGGTCGA,1.94
2,AGTGACCCTGTCTCTCAGTCTCTGTGGGAGGCCTAGGGAGATTAGAGTATCGGTCGA,1.23
3,CAATGTGACTGGAGCAGAGCGATCAAAGGTGCCTAGGGAGATTAGAGTATCGGTCGA,1.37
4,CTGTCGTCCCAGGGCAAAGGTCACCAGCTAGCCTAGGGAGATTAGAGTATCGGTCGA,7.57
5,TTGGACAGGGTGACGTCATTGGAAATCCGAGCCTAGGGAGATTAGAGTATCGGTCGA,0.187
6,ATTGACATTTGGGGTCAGATAATTCTTTGCGCCTAGGGAGATTAGAGTATCGGTCGA,2.42
7,AATTCCTTTCAAACTGTATTGCTCAATGTCGCCTAGGGAGATTAGAGTATCGGTCGA,0.181
8,AATGCCCAGGATTCCTTTTTCACTGCTCACGCCTAGGGAGATTAGAGTATCGGTCGA,-0.85
9,CTTTAGCACCTTCATCCAAAGATGACCTTTGCCTAGGGAGATTAGAGTATCGGTCGA,8.24
10,GCGTAGCCCAAAGGTCAGTCTGCAGCTAATGCCTAGGGAGATTAGAGTATCGGTCGA,3.36
11,TGTCCTGTGATTAAGGTCAATGGGAAACTAGCCTAGGGAGATTAGAGTATCGGTCGA,1.05
12,CTTTAGGACTTTGAACCTTGGGTCTGTAATGCCTAGGGAGATTAGAGTATCGGTCGA,6.82
13,CCTCCATTAACTAACCTTTGAACCAGATGGGCCTAGGGAGATTAGAGTATCGGTCGA,5.69
14,CACCTTCTTCCTAGGCAATCCCATGACCTTGCCTAGGGAGATTAGAGTATCGGTCGA,3.52
15,CCATGGTAAGAACTACAGTTGACCTTTGAAGCCTAGGGAGATTAGAGTATCGGTCGA,8.15
16,ACTGCTCCAGTGGACATTGGCCCTTTGACCGCCTAGGGAGATTAGAGTATCGGTCGA,6.76
17,AAGGCATGGGACCTTTGCCCTTCTTGTTAAGCCTAGGGAGATTAGAGTATCGGTCGA,5.47
18,TCAAAGTCCAAATAGCGCTAACTCTATATCGCCTAGGGAGATTAGAGTATCGGTCGA,0.779
19,CAAAGGTCATAATTTGATCCAGTGTGCAAAGCCTAGGGAGATTAGAGTATCGGTCGA,4.08
20,GGATTTTTTCTTGGACTTTGGTCATCCTTTGCCTAGGGAGATTAGAGTATCGGTCGA,7.39

row,Sequence,binding signal [log2 normalized intensity]
1,GCAGAGGGACAACTGAGTTACGTAATGTGTGCCTAGGGAGATTAGAGTATCGGTCGA,0.932
2,AATGCACTGGTGACTTTAAGTTGACTCCAAGCCTAGGGAGATTAGAGTATCGGTCGA,-0.366
3,GCACTGATAAGCGTATTTCAACCTTTGATCGCCTAGGGAGATTAGAGTATCGGTCGA,8.45
4,GGGCCATGACCTTTACCCCCATTTGGTAATGCCTAGGGAGATTAGAGTATCGGTCGA,7.13
5,GGTTGTCAGACTGGTGTAGTGGGGAGGGCAGCCTAGGGAGATTAGAGTATCGGTCGA,1.35
6,CTGCAGATTGACTCAGGCATTCTGACCTTTGCCTAGGGAGATTAGAGTATCGGTCGA,7.32
7,GAGAGGCTTATGCATGGGAGATCTTCAGTAGCCTAGGGAGATTAGAGTATCGGTCGA,-0.357
8,GACGGGAGGAAAACTGGGCAAAGGTCAGGAGCCTAGGGAGATTAGAGTATCGGTCGA,5.58
9,GGATGCCCTTTGACCTCTGCTTCCTGCTACGCCTAGGGAGATTAGAGTATCGGTCGA,6.5
10,GGTCAGCAATGTGGACTTTGTCCTGTGGGCGCCTAGGGAGATTAGAGTATCGGTCGA,8.67
11,TTATGCAGACCTTTGCCCTTTGTTTACATAGCCTAGGGAGATTAGAGTATCGGTCGA,5.95
12,TTTGAAAGAAAGAGACCTTTACCCTGACCTGCCTAGGGAGATTAGAGTATCGGTCGA,4.47
13,AGCAGCCTCAGTGGCTCACAAATGGAGTTTGCCTAGGGAGATTAGAGTATCGGTCGA,1.92
14,TCTTCCTTTCTATCAGCTCTCCGTGGACTTGCCTAGGGAGATTAGAGTATCGGTCGA,3.52
15,ATTAGCTTCTGTTCAGGAGTTGTCTGTCCAGCCTAGGGAGATTAGAGTATCGGTCGA,1.39
16,TTCTTCCTGTTTGACCTTCGAACCCTTGCCGCCTAGGGAGATTAGAGTATCGGTCGA,9.64
17,GGAACCAAGAGCAGATTTGTTTGCTCTTTAGCCTAGGGAGATTAGAGTATCGGTCGA,0.915
18,CTGGGGCCACCCTCCTCTCTGGGTCAAAGGGCCTAGGGAGATTAGAGTATCGGTCGA,5.36
19,TTTACTTATCATAAGTCAGCCTGGCTGAAGGCCTAGGGAGATTAGAGTATCGGTCGA,1.53
